# High-throughput results deposited in PubChem by National Center for Advancing Translational Sciences (NCATS).
# This is a sample that favours compounds with a hit; in the whole collection about 2.8% have one here.
# RGS4 inhibitor – human RGS4 inhibition; Potency, µM (doses to about 114 µM), without a hit: top-dose activity change, negative = inhibition, usual class: inhibitors; 390,000 compounds, 0.039% hits; AID 504845; Transcreener GDP fluorescence polarization, RGS4-accelerated GTP hydrolysis; active = well fitted inhibition curve with a large enough effect; inconclusive = small, poorly fitted or top-dose-only effect; inactive = no such curve, though single readings can be large or run the other way; note: potency is the fitted concentration of half-maximal effect; % is set by controls: 0 for no effect and ±100 for the full control effect; nearly all actives have a fitted effect of over 75% in size
# Target sequence (P49798 whole entry, looked up): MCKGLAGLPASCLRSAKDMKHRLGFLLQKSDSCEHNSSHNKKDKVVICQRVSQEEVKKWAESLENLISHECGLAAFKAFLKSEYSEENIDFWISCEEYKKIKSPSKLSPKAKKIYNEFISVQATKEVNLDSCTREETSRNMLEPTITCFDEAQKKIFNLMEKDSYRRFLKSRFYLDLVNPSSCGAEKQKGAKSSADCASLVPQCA
#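 MLSMR compounds (23 nl, pin-transferred) preincubated 10 min at room temperature with a 500nM (2x) first reagent, then RGS4 at 900nM (2x) plus Transcreener GDP mix added; fluorescence polarization (620/688 nm) read before and after 90 min at 30 °C.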
# LDHA inh – blocks human lactate dehydrogenase A. P00338. purified LDHA, NADH/diaphorase-resazurin fluorescence; active compounds read low. activity change, % (values are at about 110 or 230 µM). 480,000 compounds, 0.15% hits. AID 1347041; in the data active = activity change below about -30%; inconclusive = mostly about -25% to -30%;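 note: plate controls were DMSO wells for no effect and wells without enzyme for full effect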
#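 Resorufin fluorescence (ex540/em590), read at 0 and 20 min after diaphorase/resazurin addition, reports the NADH left after a 5 min room-temperature reaction of 2 nM human LDH5 with 0.06 mM NADH and 0.2 mM pyruvate.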
# DRD3 agonist – agonists of human D3 dopamine receptor | AID 652048 | max activation, % | P35462 | D3R DiscoveRx beta-arrestin cells, luminescence, 90 min | 410,000 compounds, 0.58% hits; in the data active = max activation above about 30%; note: 0% is about no effect
#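 Agonist-mode cell screen: cells plated at 1500/well and incubated overnight at 37 °C, then exposed to library compounds for 90 min at 37 °C. Detection reagent was added for 30–60 min at room temperature, and luminescence was read.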
# D3 antag – antagonists of human D3 dopamine receptor; P35462; AID 652054; max response, negative = inhibition, %; 360,000 compounds, 2.5% hits; D3R cells, DiscoveRx beta-arrestin luminescence, antagonist mode; active compounds read low; in the data active = max response below about -50%; inconclusive = no clear call, values can overlap the other calls; note: % is set by controls: 0 for no effect and ±100 for the full control effect
#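 Cells expressing the human receptor were seeded at 1500 cells/well, incubated overnight at 37 degrees C in 5% CO2, then exposed to library compounds with dopamine controls for 90 minutes at 37 degrees C before luminescent detection.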
# PI4K2A inh – blocks human PI4K2A kinase activity; 420,000 compounds, 0.13% hits; Q9BTU6; AID 1346378; purified PI4K2A, ADP-Glo luminescence, 1 h; active compounds read low; activity change, negative = inhibition, % at 76.9 µM; in the data active = activity change below about -50%; inconclusive = mostly about -30% to -49%;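 note: -100% = wells without enzyme as full effect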
# Target sequence (Q9BTU6 whole entry, looked up): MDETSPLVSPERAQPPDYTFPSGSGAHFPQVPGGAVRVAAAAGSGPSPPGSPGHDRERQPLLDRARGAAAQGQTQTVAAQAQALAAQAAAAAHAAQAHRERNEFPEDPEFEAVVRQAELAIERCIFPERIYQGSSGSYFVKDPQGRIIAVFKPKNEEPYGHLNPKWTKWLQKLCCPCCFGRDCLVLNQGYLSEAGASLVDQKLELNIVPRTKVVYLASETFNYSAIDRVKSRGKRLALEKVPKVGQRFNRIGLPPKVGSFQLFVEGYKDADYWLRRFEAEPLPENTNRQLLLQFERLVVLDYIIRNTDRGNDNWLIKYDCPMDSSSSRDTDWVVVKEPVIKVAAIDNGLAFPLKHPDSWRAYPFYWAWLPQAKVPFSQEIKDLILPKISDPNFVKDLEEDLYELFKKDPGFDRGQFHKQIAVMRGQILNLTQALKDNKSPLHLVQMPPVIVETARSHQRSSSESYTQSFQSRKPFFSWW
#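 PI4K2A activity was measured by ADP-Glo luminescence: enzyme (4 ug/mL stock) and phosphatidylinositol (1.2 mM stock) in Tris pH 7.5/MgCl2/EGTA/Triton X-100 buffer were reacted with ATP (300 microM stock) for one hour at ambient temperature.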
# Akt phos inh – Akt phosphorylation inhibition; activity change, % for hits at 50 µM; AID 651550; 360,000 compounds, 0.32% hits; Neuro2A IGF-stimulated pAkt S473 HTRF, 20 min; active compounds read low; in the data active = activity change below about -80%; inconclusive = mostly about -51% to -80%; note: % is set by controls: 0 for no effect and ±100 for the full control effect
#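 Single-point screen (50 µM final compound) in Neuro2A cells stimulated 20 min with 6 nM IGF at 37 deg C. After lysis, Ser473-phosphorylated Akt read by HTRF (ex 330 nm, em 615/665 nm) as the 665/615 ratio.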
# Numbers without * were called inactive; i = inactive; ? = inconclusive; nt = not tested or not shown; [ ] = remark or other dose.
SMILES,RGS4 inhibitor,LDHA inh,DRD3 agonist,D3 antag,PI4K2A inh,Akt phos inh
Cc1cc(C(=O)Cn2ncc(Cl)c(Cl)c2=O)c(C)n1CC(F)(F)F,-5%,2,-9,-59*,-15,i
CCCc1ccc(OCC(O)CN2CCN(c3ccccc3)CC2)cc1 (centres undefined),-32%,-6,68*,?,-12,i
Cc1ccc(OCC(=O)OC2CCCN(C)C2)cc1 (centres undefined),-34%,-2,1,-4,-6,i
O=C1CCCC2=C1C(c1ccc(Cl)cc1)CC(=O)N2c1ccc(F)cc1 (centres undefined),nt,-3,nt,nt,nt,nt
COc1ccc(-c2cc(=O)c3cc(OC)ccc3[nH]2)cc1,6%,0,-10,6,?,i
CCc1nc2ccc(C(=O)Nc3cc(-c4ccccc4)ccc3OC)cn2c1N(C)CCC(C)C,nt,-3,15,60,-2,i
CCCCOc1ccc(C(=O)NCc2ccccn2)cc1,-14%,-1,-11,-7,-4,i
Cc1ccc(NC(=O)CN2CCC(C(=O)c3ccc4c(c3)OCCO4)CC2)cc1,1%[56.9 µM],-8,-4,-52*,0,i
O=C(O)CNS(=O)(=O)c1ccc(C(=O)/C=C/c2ccccc2Cl)cc1,nt,2,nt,nt,nt,nt
C[C@H](CCCC/C=C/C(=O)O)O[C@@H]1O[C@@H](C)[C@H](O)C[C@H]1O,-10%,-12,44*,3,1,i
O=C(c1nc2nc(-c3ccco3)cc(C(F)(F)F)n2n1)N1CCCCCC1,nt,7,nt,nt,nt,nt
CCSc1nnc(-c2ccc(S(=O)(=O)NCc3cccs3)cc2)o1,44%,-13,6,-66*,2,i
O=C(/C=C/c1ccco1)N1CCN(Cc2ccc(C(F)(F)F)cc2)CC1,nt,4,nt,nt,nt,nt
CCOC(=O)C(C)(C)N(Cc1ccccc1C)S(=O)(=O)c1ccc(Cl)c([N+](=O)[O-])c1,-24%,-3,-3,-50*,6,i
CC(NC(=O)C1CC1)C(c1cccs1)N1CCN(c2ccccc2)CC1 (centres undefined),-13%,-1,-5,-5,6,i
Cc1ccc(-c2ccc(O)cc2)cc1,nt,9,nt,nt,nt,nt
Cc1ccccc1C(=O)Nc1ccc2nc(N3CCN(C4CCCCC4)CC3)cc(C(=O)O)c2c1,nt,32,nt,nt,nt,nt
CN1CCN(C(=O)c2ccc(-c3ccc(F)c(F)c3)c3ccoc23)CC1,nt,-4,-11,-59*,-7,i
O=C(CSc1nc2ccccc2o1)Nc1cccc2ccccc12,nt,6,nt,nt,nt,nt
CCCN(CCC)C(=O)CSc1nc2n[nH]c(C)c2c(=N)n1-c1ccc(OCC)cc1,-40%,1,2,-50*,6,i
Cc1oc2cc(OC(C)C(=O)Nc3ccc4c(c3)OCO4)ccc2c(=O)c1-c1ccccc1 (centres undefined),nt,15,nt,nt,nt,nt
O=C(N/N=C/c1ccc(Br)s1)c1ccco1,6%,0,-10,-14,7,i
CS(=O)(=O)N1CCn2c1nc1ccccc12,14%,-2,-7,6,0,i
Cc1ccc(NC(=O)C2=C(c3ccccc3)NC(=S)NC2c2ccc(C)cc2)cc1 (centres undefined),nt,3,nt,nt,nt,nt
COc1cccc(C(=O)COc2cccc(NC(=O)c3cccc([N+](=O)[O-])c3)c2)c1,9%,-5,14,-51*,1,i
SMILES,RGS4 inhibitor,LDHA inh,DRD3 agonist,D3 antag,PI4K2A inh,Akt phos inh
O=C(CCCN1Cc2ccccc2C1)c1ccc(F)cc1,-2%,-3,-15,-151*,7,nt
COc1cc(OC)c(OC)cc1CCC(C)NCCC(c1ccccc1)c1ccccc1 (centres undefined),-5%,10,0,-71*,-4,i
CCOC(=O)c1c(-c2cccs2)csc1NC(C)=O,18%,-7,-10,0,-3,i
Cc1nc(-c2ccc(C(=O)Nc3ccc(F)cc3)cc2)cs1,-11%,-15,2,8,?,i
COc1cc(/C=N/Nc2nc3c(c(=O)n(C)c(=O)n3C)n2Cc2ccccc2)ccc1OC(=O)c1ccco1,-4%,1,66*,57,0,i
CN1CCC(NC(=O)c2cc(Cl)cc(Cl)c2)CC1,nt,12,nt,nt,nt,nt
CC1=C(C(=O)Nc2ccccc2)C(c2ccccc2)N2C(=O)CSC2=N1 (centres undefined),-13%,-9,-3,-4,?,i
CC(C)Cn1c(COc2ccc(C(C)(C)C)cc2)n[nH]c1=S,nt,8,nt,nt,nt,nt
CN(C)CCCCOc1cccc(Br)c1,-10%,-20,-7,-4,-4,i
CC(=O)c1c(C)n[nH]c1C,nt,0,nt,nt,nt,nt
Cc1sc2ncnc(N(C)CCc3ccccn3)c2c1C,0%,-32*,-1,-9,-4,i
CCC(=O)N1CCc2cc(S(=O)(=O)NCCN3CCCCC3CC)ccc21 (centres undefined),-22%,1,-7,-59*,0,i
COc1cc([N+](=O)[O-])ccc1NC(=O)NCC1CCN(Cc2ccc(Cl)cc2)CC1,-21%,1,-16,-73*,-1,i
COc1ccc(-c2cnc3c(NC(C)=O)cc(-c4ccc(C(=O)NC5CC5)cc4)cn23)cc1OC,nt,0,36*,226,-6,i
Cc1ccc(Nc2nc(NCCc3ccccc3)nc3c2cnn3C)cc1C,nt,-3,nt,nt,nt,nt
CCCCn1c(SCC(=O)O)nc2ccccc21,35%,-6,-11,-80*,8,i
Cc1ccccc1C(=O)NC1CCN(Cc2nnnn2C2CCCC2)CC1,19%,2,0,?,-7,i
CCO[C@H]1OC(C(=O)N2CCOCC2)=C[C@@H](C2CC2)[C@@H]1CCCO,29%,-2,-27,-55*,-7,i
COCCn1c(SCC(=O)N2CCCCC2)nc2ccccc2c1=O,-10%,-4,-14,-27,-65*,i
Cc1ccc(S(=O)(=O)/C(C#N)=C/c2c(C)[nH]c3ccccc23)cc1,nt,-2,nt,nt,nt,nt
CCCCn1c(CN2CCN(C)CC2)nc2ccccc21,-23%,7,-3,-12,-4,-116%*
COc1ccccc1N=Nc1nc(-c2ccccc2)c(-c2ccccc2)[nH]1,-20%,2,-30,-75*,2,i
CN1CCN(NC(=O)c2ccc(Cl)c([N+](=O)[O-])c2)CC1,-19%,-7,-5,0,-8,-112%*
O=C(CSc1nnc2c3c4c(sc3ncn12)CCCC4)Nc1ccc(F)cc1F,nt,0,nt,nt,nt,nt
CC(C)(C)OC(=O)NCc1ccc(CNC(=O)c2nc[nH]c2C(=O)N2CCN(C(=O)OC(C)(C)C)CC2)cc1,3%,-1,43*,46,-2,i
CCCNC(=O)CSc1ncc(-c2ccc(Br)cc2)o1,nt,-6,nt,nt,nt,nt
CCc1nn(CC(=O)NCCCN2CCc3ccccc3C2)c(=O)c2cc3sccc3n12,-28%,1,-16,-112*,4,i
